Source: PubChem BioAssay (EPA / NIEHS)
Values joined by “and” are separate entries in the source; they are usually repeats but may differ in a detail not shown here. Equal values may be shown once. Results filed as inconclusive are left out. The source holds several records for some structures; these can differ, active in one and inactive in another. Active and inactive are the calls of the source. The calls were made as follows, unless noted: active = hit-call score of the fitted dose curve at least 0.9, where 1 is the maximum; inactive = score below 0.9.

Columns and labels:
[1] = BSK_LPS_SRB: Viability Assessment in the BioMAP Diversity Plus: LPS Assay (AID 2283079); settings: primary human HUVEC with PBMC;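 also: total protein by sulforhodamine B absorbance as a cytotoxicity measure; measured one day after compound addition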
In short: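 SRB viability endpoint: cells fixed with 10% TCA, stained with 0.1% SRB, read at 560 nm, 24 h post-dose. HUVEC/PBMC co-culture; signal change in either direction scored relative to DMSO.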

[2] = read-out: Interleukin-1 alpha (IL1a), IL1A (gene 3552); test: BSK_LPS_IL1a: BioMAP Diversity Plus: LPS Assay for Interleukin-1 alpha (IL1a) Biomarker Activity (AID 2283080); settings: primary human HUVEC with PBMC; actives raise or lower the signal
In short: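 Readout is IL-1a level by ELISA, 24 h post-dose, fitted as gain or loss relative to DMSO. System: LPS-activated human primary co-culture of vascular endothelium and peripheral blood mononuclear cells, with parallel SRB total-protein cytotoxicity.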

[3] = read-out: Monocyte Chemoattractant Protein-1 (MCP1), CCL2 (gene 6347); test: BSK_LPS_MCP1: BioMAP Diversity Plus: LPS Assay for Monocyte Chemoattractant Protein-1 (MCP1) Biomarker Activity (AID 2283081); settings: primary human HUVEC with PBMC; actives raise or lower the signal;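 as to AC50: secreted MCP-1 protein quantified by ELISA in culture supernatant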
In short: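 Secreted MCP-1 read by ELISA at 24 h post-dosing in an LPS-activated co-culture of endothelial cells with peripheral blood mononuclear cells. Fits run in both directions, DMSO as baseline; parallel SRB staining tracks overt cytotoxicity.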

[4] = BSK_LPS_PGE2: BioMAP Diversity Plus: LPS Assay for Prostaglandin E2 (PGE2) Biomarker Activity (AID 2283082); settings: primary human HUVEC with PBMC; actives raise or lower the signal;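 as to AC50: secreted prostaglandin E2 measured by ELISA in LPS-stimulated co-culture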
In short: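 HUVEC plus human PBMC co-culture stimulated with LPS; secreted PGE2 quantified by ELISA 24 h after chemical dosing. Activity fitted bidirectionally against DMSO baseline; parallel SRB staining (0.1% SRB after 10% TCA fixation, 560 nm) flags overt cytotoxicity.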

[5] = read-out: Macrophage colony-stimulating factor (MCSF), CSF1 (gene 1435); test: BSK_LPS_MCSF: BioMAP Diversity Plus: LPS Assay for Macrophage colony-stimulating factor (MCSF) Biomarker Activity (AID 2283083); settings: primary human HUVEC with PBMC; actives raise or lower the signal
In short: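 Bidirectional fitting against DMSO was applied to M-CSF levels read by ELISA at 24 h post-dose. The system pairs human umbilical vein endothelium with peripheral blood mononuclear cells; parallel SRB staining tracked cytotoxicity.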

[6] = read-out: Tissue Factor, F3 (gene 2152); test: BSK_LPS_TissueFactor: BioMAP Diversity Plus: LPS Assay for Tissue Factor Biomarker Activity (AID 2283084); settings: primary human HUVEC with PBMC; actives raise or lower the signal
In short: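 Compound was added to an endothelial cell/PBMC co-culture, and after 24 h tissue factor (CD142) was read by ELISA. Gain or loss of signal was fitted against a DMSO baseline, and parallel SRB staining (560 nm) tracked overt cytotoxicity.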

[7] = read-out: Tumor necrosis factor (Homo sapiens) (UniProt P01375); test: BSK_LPS_TNFa: BioMAP Diversity Plus: LPS Assay for Tumour Necrosis Factor alpha (TNFa) Biomarker Activity (AID 2283085); settings: primary human HUVEC with PBMC; actives raise or lower the signal
In short: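 Human umbilical vein endothelial cells co-cultured with PBMC and stimulated with LPS. TNFa was measured by ELISA 24 h after chemical dosing, fitted bidirectionally relative to DMSO.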

[8] = read-out: Vascular cell adhesion molecule 1 (VCAM1), VCAM1 (gene 7412); test: BSK_LPS_VCAM1: BioMAP Diversity Plus: LPS Assay for Vascular cell adhesion molecule 1 (VCAM1) Biomarker Activity (AID 2283086); settings: primary human HUVEC with PBMC; actives raise or lower the signal
In short: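 Human umbilical vein endothelial cells co-cultured with PBMC and stimulated with LPS; VCAM-1 measured by ELISA 24 h after dosing. Bidirectional curve fitting against DMSO baseline; cytotoxicity tracked in parallel by SRB total-protein staining.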

[9] = read-out: CD38, CD38 (gene 952); test: BSK_SAg_CD38: BioMAP Diversity Plus: SAg Assay for CD38 Biomarker Activity (AID 2283087); settings: primary human HUVEC with PBMC; actives raise or lower the signal
In short: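 Human HUVEC plus PBMC co-culture stimulated with superantigen; CD38 measured by ELISA 24 h after chemical dosing. Fluorescence read-out, bidirectional fit against DMSO; cytotoxicity tracked in parallel by SRB and Alamar Blue.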

[10] = read-out: CD40, CD40 (gene 958); test: BSK_SAg_CD40: BioMAP Diversity Plus: SAg Assay for CD40 Biomarker Activity (AID 2283088); settings: primary human HUVEC with PBMC; actives raise or lower the signal
In short: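 CD40 is measured by fluorescence ELISA in an endothelial/PBMC primary human co-culture at 24 h post-dose. Fitting is bidirectional, DMSO baseline. Parallel SRB staining (560 nm) flags cytotoxicity.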

[11] = read-out: CD69, CD69 (gene 969); test: BSK_SAg_CD69: BioMAP Diversity Plus: SAg Assay for CD69 Biomarker Activity (AID 2283089); settings: primary human HUVEC with PBMC; actives raise or lower the signal;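 as to AC50: cell surface CD69 protein quantified by ELISA with fluorescence detection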
In short: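 HUVEC co-cultured with PBMC were dosed with chemical, and CD69 was measured by ELISA with fluorescence read-out 24 h later. Bidirectional curve fitting used DMSO as negative control and activity baseline.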

[12] = read-out: Monocyte Chemoattractant Protein-1 (MCP1), CCL2 (gene 6347); test: BSK_SAg_MCP1: BioMAP Diversity Plus: SAg Assay for Monocyte Chemoattractant Protein-1 (MCP1) Biomarker Activity (AID 2283090); settings: primary human HUVEC with PBMC; actives raise or lower the signal
In short: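 MCP-1 levels in the endothelial–PBMC SAg co-culture were quantified by ELISA at 24 h post-dosing; both increases and decreases versus DMSO scored. Cytotoxicity monitored by SRB total protein in parallel cultures.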

[13] = read-out: E-selectin (Homo sapiens) (UniProt P16581); test: BSK_SAg_Eselectin: BioMAP Diversity Plus: SAg Assay for Eselectin Biomarker Activity (AID 2283091); settings: primary human HUVEC with PBMC; actives raise or lower the signal
In short: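 Cell-surface E-selectin is read by ELISA at 24 h in the SAg co-culture of HUVEC and PBMC. Curves are fitted in both directions relative to DMSO. Parallel SRB total-protein staining tracks overt toxicity.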

[14] = read-out: Monokine induced gamma interferon (MIG), CXCL9 (gene 4283); test: BSK_SAg_MIG: BioMAP Diversity Plus: SAg Assay for Monokine induced gamma interferon (MIG) Biomarker Activity (AID 2283092); settings: primary human HUVEC with PBMC; actives raise or lower the signal
In short: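 HUVEC plus human PBMC co-culture, chemicals dosed and MIG (CXCL9) quantified by ELISA at 24 h. Bidirectional curve fitting against DMSO as negative control and baseline, so both gain and loss of signal count as activity.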

[15] = BSK_SAg_PBMCCytotoxicity: PBMC Cytotoxicity Assessment in the BioMAP Diversity Plus: SAg Assay (AID 2283093); settings: primary human HUVEC with PBMC;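 also: PBMC viability measured as Alamar Blue reduction fluorescence at 546/580 nm; fitted both ways against DMSO so a hit may be loss or gain of signal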;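 as to AC50: PBMC superantigen activated with SEB plus TSST-1 one hour after compound addition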
In short: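 Human umbilical vein endothelial cells co-cultured with PBMC; PBMC (75,000/well) pre-treated with compound 1 h, then activated with SEB and TSST-1 (20 ng/mL final each) for 90 h. Alamar Blue added 6 h, fluorescence 546/580 nm; bidirectional fit versus DMSO.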

[16] = read-out: Interleukin-8 (IL8), CXCL8 (gene 3576); test: BSK_SAg_IL8: BioMAP Diversity Plus: SAg Assay for Interleukin-8 (IL8) Biomarker Activity (AID 2283094); settings: primary human HUVEC with PBMC; actives raise or lower the signal
In short: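 Human umbilical vein endothelial cells co-cultured with PBMC, stimulated with superantigen; IL-8 measured by ELISA 24 h after chemical dosing. Bidirectional fitting versus DMSO; SRB staining in parallel cultures tracks cytotoxicity.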

[17] = BSK_SAg_Proliferation: Cell Proliferation Assessment in the BioMAP Diversity Plus: SAg Assay (AID 2283095); settings: primary human HUVEC with PBMC
In short: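 Human umbilical vein endothelial cells co-cultured with PBMC; sulforhodamine B total-protein staining (0.1% SRB after 10% TCA fixation, absorbance 560 nm) at 96 h in sub-confluent culture. Fitted bidirectionally against DMSO.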

[18] = BSK_SAg_SRB: Viability Assessment in the BioMAP Diversity Plus: SAg Assay (AID 2283096); settings: primary human HUVEC with PBMC;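 also: cells read one day after compound addition; hits may be either gain or loss of signal compared with DMSO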
In short: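 Endothelial/PBMC primary human co-culture; compound 24 h; fix 10% TCA, stain 0.1% SRB, A560; protein content as cytotoxicity proxy; bidirectional curve fit, DMSO = baseline.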

[19] = biological target: human CYP2A6, CYP2A6 (gene 1548) (UniProt P11509); test: NVS_ADME_hCYP2A6: NovaScreen (NVS) CYP450-related Enzyme Activity (ADME) Assay for human CYP2A6 (AID 2283099; active = hit-call score of the fitted dose curve at least 0.9, where 1 is the maximum)
In short: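 Compounds screened at 10 uM (duplicate) and, if active, titrated to a 20 uM top concentration against insect-cell-expressed CYP2A6. Loss of fluorescent product signal after 0.5 h, relative to acetonitrile baseline, indicates inhibition.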

[20] = biological target: human CYP19A1, CYP19A1 (gene 1588) (UniProt P11511); test: NVS_ADME_hCYP19A1: NovaScreen (NVS) CYP450-related Enzyme Activity (ADME) Assay for human CYP19A1 (AID 2283098; active = hit-call score of the fitted dose curve at least 0.9, where 1 is the maximum;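 as to AC50: potency for inhibitors seen as loss of fluorescent enzyme signal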)
In short: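 Cell-free enzyme assay with recombinant protein and a specific fluorogenic substrate, read by fluorescence intensity 0.5 h after dosing. Primary screen ran in duplicate at 10 uM; actives were retested in concentration series. Loss of signal versus acetonitrile baseline.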

Measured: AC50

E-selectin (Homo sapiens), sequence (P16581 whole entry, looked up): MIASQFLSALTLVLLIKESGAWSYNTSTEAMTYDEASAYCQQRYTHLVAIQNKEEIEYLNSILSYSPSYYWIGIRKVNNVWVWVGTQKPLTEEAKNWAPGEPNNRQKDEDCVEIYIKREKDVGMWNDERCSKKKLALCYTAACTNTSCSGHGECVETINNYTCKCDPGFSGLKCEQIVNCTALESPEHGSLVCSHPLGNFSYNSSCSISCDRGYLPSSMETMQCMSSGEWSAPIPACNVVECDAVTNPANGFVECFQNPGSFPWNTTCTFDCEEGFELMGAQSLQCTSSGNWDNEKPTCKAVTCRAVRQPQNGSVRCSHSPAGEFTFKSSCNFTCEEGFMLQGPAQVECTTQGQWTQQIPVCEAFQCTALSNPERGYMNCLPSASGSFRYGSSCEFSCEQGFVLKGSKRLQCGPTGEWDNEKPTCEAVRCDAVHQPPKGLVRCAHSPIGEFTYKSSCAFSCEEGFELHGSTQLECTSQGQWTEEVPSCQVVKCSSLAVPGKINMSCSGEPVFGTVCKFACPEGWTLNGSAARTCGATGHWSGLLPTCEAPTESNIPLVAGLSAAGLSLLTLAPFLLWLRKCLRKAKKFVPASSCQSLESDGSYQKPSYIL
Tumor necrosis factor (Homo sapiens), sequence (P01375 whole entry, looked up): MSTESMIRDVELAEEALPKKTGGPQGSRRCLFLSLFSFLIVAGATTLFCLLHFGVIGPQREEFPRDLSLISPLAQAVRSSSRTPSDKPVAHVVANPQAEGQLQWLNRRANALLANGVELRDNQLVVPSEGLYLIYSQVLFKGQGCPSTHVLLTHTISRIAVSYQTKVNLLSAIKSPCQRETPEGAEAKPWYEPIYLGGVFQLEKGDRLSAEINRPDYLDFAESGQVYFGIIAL
human CYP19A1, CYP19A1 (gene 1588), sequence (P11511 whole entry, looked up): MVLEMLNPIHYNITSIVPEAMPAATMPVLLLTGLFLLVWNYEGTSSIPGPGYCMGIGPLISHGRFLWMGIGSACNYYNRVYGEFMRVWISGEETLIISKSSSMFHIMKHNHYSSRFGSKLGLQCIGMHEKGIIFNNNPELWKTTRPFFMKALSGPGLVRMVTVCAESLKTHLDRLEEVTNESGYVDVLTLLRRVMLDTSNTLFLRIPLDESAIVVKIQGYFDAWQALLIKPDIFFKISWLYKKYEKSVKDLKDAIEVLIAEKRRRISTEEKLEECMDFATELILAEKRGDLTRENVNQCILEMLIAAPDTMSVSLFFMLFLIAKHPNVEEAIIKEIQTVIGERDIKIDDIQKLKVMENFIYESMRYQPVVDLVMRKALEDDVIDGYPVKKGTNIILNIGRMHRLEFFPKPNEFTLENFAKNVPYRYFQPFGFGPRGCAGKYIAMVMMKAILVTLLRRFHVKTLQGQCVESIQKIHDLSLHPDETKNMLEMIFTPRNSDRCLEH
human CYP2A6, CYP2A6 (gene 1548), sequence (P11509 whole entry, looked up): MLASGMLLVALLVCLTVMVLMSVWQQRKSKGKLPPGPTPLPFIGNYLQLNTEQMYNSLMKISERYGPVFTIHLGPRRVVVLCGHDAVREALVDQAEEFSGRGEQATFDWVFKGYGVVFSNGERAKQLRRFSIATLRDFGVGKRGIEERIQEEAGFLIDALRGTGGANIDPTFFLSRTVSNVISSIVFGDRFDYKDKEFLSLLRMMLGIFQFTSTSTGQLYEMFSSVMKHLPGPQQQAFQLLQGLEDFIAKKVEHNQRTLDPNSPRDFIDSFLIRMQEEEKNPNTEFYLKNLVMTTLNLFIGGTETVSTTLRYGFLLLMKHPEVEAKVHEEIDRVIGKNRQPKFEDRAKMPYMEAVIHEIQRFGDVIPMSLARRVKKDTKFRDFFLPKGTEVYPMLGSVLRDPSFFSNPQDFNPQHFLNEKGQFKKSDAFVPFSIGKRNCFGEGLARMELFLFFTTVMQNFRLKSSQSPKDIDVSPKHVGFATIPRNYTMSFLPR

O=NN(c1ccccc1)c1ccccc1
active: [4] 2.14 µM | [7] 3.97 µM
not listed: [19] | [20]
inactive: all other assays above

CC(C)(c1ccccc1)c1ccc(O)cc1
active: [1] 33.1 µM | [2] 36.3 µM | [3] 35.2 µM | [4] 12.4 µM | [5] 33.6 µM | [6] 32.2 µM | [7] 31.5 µM | [8] 33.4 µM | [9] 31.2 µM | [10] 31.1 µM | [11] 37.9 µM | [12] 36.1 µM | [13] 33.5 µM | [14] 38.7 µM | [15] 31.5 µM | [16] 30.9 µM | [17] 34.2 µM | [18] 30.4 µM

COS(=O)(=O)OC
active: [7] 0.318 µM
not listed: [12] | [19] | [20]
inactive: all other assays above

Cc1cccc([N+](=O)[O-])c1
not listed: [12] | [20]
inactive: all other assays above

NS(=O)(=O)C(F)(F)C(F)(F)C(F)(F)C(F)(F)C(F)(F)C(F)(F)C(F)(F)C(F)(F)F
inactive: [3] | [4] | [6] | [8]
active: [1] 28.9 µM and 44.6 µM and 44.3 µM | [2] 32.1 µM and 48.7 µM and 52.2 µM | [3] 55.7 µM and 57.3 µM | [4] 52.2 µM and 51.9 µM | [6] 44.6 µM | [7] 28.6 µM and 49.6 µM and 49.3 µM | [8] 53.8 µM and 46.6 µM | [9] 27.8 µM and 43.8 µM and 42.4 µM | [10] 27.7 µM and 46.1 µM and 45.8 µM | [11] 27.4 µM and 40.8 µM and 43.4 µM | [13] 20 µM and 45.5 µM and 49 µM | [14] 34.6 µM and 51.3 µM and 56.3 µM | [15] 33.6 µM and 48 µM and 55.1 µM | [16] 31.8 µM and 43.3 µM and 44.3 µM | [17] 32.2 µM and 43.5 µM and 51.1 µM | [18] 27.6 µM and 47.4 µM and 44.9 µM

CCCCCCCCCc1ccc(O)cc1
active: [1] 23.1 µM | [2] 22 µM | [3] 32.2 µM | [4] 7.76 µM | [5] 23.6 µM | [6] 31.3 µM | [7] 36.5 µM | [8] 22 µM | [9] 15.9 µM | [10] 20.3 µM | [11] 22.7 µM | [12] 29.8 µM | [13] 20 µM | [14] 33.7 µM | [15] 16.2 µM | [16] 20.2 µM | [17] 14.3 µM | [18] 23.8 µM

O=C(O)C(F)(F)C(F)(F)C(F)(F)C(F)(F)C(F)(F)F
not listed: [12] | [19] | [20]
inactive: all other assays above

Clc1ccc(C(c2ccccc2Cl)C(Cl)(Cl)Cl)cc1 (configuration not stated)
active: [1] 19.2 µM | [2] 20.8 µM | [3] 21.6 µM | [4] 4.54 µM | [6] 23.4 µM | [7] 23.8 µM | [8] 19.2 µM | [9] 20.1 µM | [10] 14.1 µM | [11] 23.2 µM | [12] 21.5 µM | [13] 24.7 µM | [14] 27.6 µM | [15] 8.98 µM | [16] 13.5 µM | [17] 6.64 µM | [18] 12.7 µM

CC(C)(O)C(=O)Nc1ccc([N+](=O)[O-])c(C(F)(F)F)c1
active: [4] 0.024 µM | [5] 23.1 µM | [20] 6.99 µM and 5.59 µM
inactive: [1] | [2] | [3] | [6] | [7] | [8] | [9] | [10] | [11] | [14] | [15] | [16] | [17] | [18] | [20]

CCOCCOC(C)=O
not listed: [19] | [20]
inactive: all other assays above

ClC1=C(Cl)[C@]2(Cl)[C@@H]3[C@@H]4C[C@@H]([C@H]5O[C@@H]45)[C@@H]3[C@@]1(Cl)C2(Cl)Cl
active: [7] 3.05 µM | [8] 14.4 µM | [9] 14.4 µM | [10] 11.2 µM | [17] 20 µM | [18] 20 µM
not listed: [19] | [20]
inactive: all other assays above
